# Test results: the supplement of paper PMC4840960
# Tested on: E18 rat cortical neuron-glia co-culture
# Assay: myelination (MBP fiber length per Olig2+ nucleus), % of 1 µM DAPT response (DMSO = 0) (% of DAPT); higher = more myelination, active = 50 or more
# Conditions: 1 µM; treatment time: 8 days (DIV5-DIV13)
# Procedure, shortened: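 Library compounds at 1 or 5 µM in myelination medium were applied from DIV5 to DIV13 to papain-dissociated E18 rat cortical co-cultures seeded at 20,000 cells/well on poly-d-lysine/laminin 96-well plates. Fixed cells (4 % paraformaldehyde) were immunostained for MBP and Olig2 with DAPI, and four 10X fields were analysed in each duplicate well. Continuous straight MBP fiber length per Olig2+ nucleus was set to 0 for 0.1 % DMSO and to 100 for a 1 µM positive control.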
row,SMILES,myelination
1,Cn1nnc2c(C(N)=O)ncn2c1=O [Temozolomide],-29.3 (inactive)
2,CCCCC(=O)O[C@H]1CC[C@H]2[C@@H]3CCc4cc(O)ccc4[C@H]3CC[C@]12C [Estradiol valerate],1.8 (inactive)
3,CCCSc1ccc2[nH]c(NC(=O)OC)nc2c1 [Albendazole],112
4,CC(N)C12CC3CC(CC(C3)C1)C2 (centres undefined) [Rimantadine],28.7 (inactive)
5,Cc1occc(=O)c1O [Maltol],-10.1 (inactive)
6,CC1(C)O[C@@H]2C[C@H]3[C@@H]4CCC5=CC(=O)C=C[C@]5(C)[C@@]4(F)[C@@H](O)C[C@]3(C)[C@]2(C(=O)CO)O1 [Triamcinolone Acetonide],5.47 (inactive)
7,CC12CC3CC(C)(C1)CC(N)(C3)C2 [Memantine],12.9 (inactive)
8,NS(=O)(=O)c1cc2c(cc1C(F)(F)F)NCNS2(=O)=O [Hydroflumethiazide],-2.17 (inactive)
9,CCc1cccc2c3c([nH]c12)C(CC)(CC(=O)O)OCC3 (centres undefined) [Etodolac],-10.5 (inactive)
10,Cc1ccc(S(=O)(=O)NC(=O)NN2CCCCCC2)cc1 [Tolazamide],-15.6 (inactive)
11,C#C[C@]1(O)CC[C@H]2[C@@H]3CCC4=Cc5oncc5C[C@]4(C)[C@H]3CC[C@@]21C [Danazol],-20.4 (inactive)
12,O=C(O[C@H]1[C@H](Oc2ccccc2COC(=O)C2(O)C=CCCC2=O)O[C@H](CO)[C@@H](O)[C@@H]1O)c1ccccc1 (some centres undefined) [Tremulacin],-11.2 (inactive)
13,Cc1ccc(C)c(OCCCC(C)(C)C(=O)O)c1 [Gemfibrozil],-13.7 (inactive)
14,COc1ccc2cc(CCC(C)=O)ccc2c1 [Nabumetone],-8.32 (inactive)
15,COC(=O)C1=C(C)NC(C)=C(C(=O)OC)C1c1ccccc1[N+](=O)[O-] [Nifedipine],-18.3 (inactive)
16,C[C@H]1C[C@@H]2[C@H]([C@@H](O)C[C@@]3(C)[C@H]2CC[C@]3(O)C(=O)CO)[C@@]2(C)C=CC(=O)C=C12 [Methylprednisolone],-0.665 (inactive)
17,Clc1ccc2nsnc2c1NC1=NCCN1 [Tizanidine],-26.5 (inactive)
18,CCCc1cc(=O)[nH]c(=S)[nH]1 [Propylthiouracil],-9.29 (inactive)
19,Cc1cn([C@H]2C=C[C@@H](CO)O2)c(=O)[nH]c1=O [Stavudine],-12.8 (inactive)
20,CC1(C)O[C@@H]2C[C@H]3[C@@H]4C[C@H](F)C5=CC(=O)C=C[C@]5(C)[C@@]4(F)[C@@H](O)C[C@]3(C)[C@]2(C(=O)CO)O1 [Fluocinolone Acetonide],22.3 (inactive)

row,SMILES,myelination
1,NC1CCN(c2nc3c(cc2F)c(=O)c(C(=O)O)cn3-c2ccc(F)cc2F)C1 (centres undefined) [Tosufloxacin],-12.3 (inactive)
2,CCN1CCC[C@H]1CNC(=O)c1c(O)c(Cl)cc(Cl)c1OC [Raclopride],18.4 (inactive)
3,CCOc1ccc2ccccc2c1C(=O)N[C@@H]1C(=O)N2[C@@H]1SC(C)(C)[C@@H]2C(=O)O [Nafcillin],4.05 (inactive)
4,COc1c(N2CCNC(C)C2)c(F)cc2c(=O)c(C(=O)O)cn(C3CC3)c12 (centres undefined) [Gatifloxacin],-17 (inactive)
5,CC(C)[C@H]1CC[C@H](C(=O)N[C@H](Cc2ccccc2)C(=O)O)CC1 [Nateglinide],-12.6 (inactive)
6,O=c1[nH]c(=O)n([C@H]2C[C@H](O)[C@@H](CO)O2)cc1F [Floxuridine],286
7,COc1ccccc1OCC(O)CN1CCN(CC(=O)Nc2c(C)cccc2C)CC1 (centres undefined) [Ranolazine],-13.7 (inactive)
8,OC(CCN1CCCCC1)(c1ccccc1)C1CCCCC1 (centres undefined) [Trihexyphenidyl],-12.2 (inactive)
9,CC(=O)O[C@]1(C(C)=O)CC[C@H]2[C@@H]3C[C@H](C)C4=CC(=O)CC[C@]4(C)[C@H]3CC[C@@]21C [Medroxyprogesterone acetate],0.776 (inactive)
10,CC(=O)Oc1ccccc1C(=O)Nc1ncc([N+](=O)[O-])s1 [Nitazoxanide],4.89 (inactive)
11,C=C[C@H]1CN2CC[C@H]1C[C@H]2[C@H](O)c1ccnc2ccc(OC)cc12 [Quinine],-1.48 (inactive)
12,C[C@H]1O[C@@H](O[C@H]2[C@@H](O)C[C@H](O[C@H]3[C@@H](O)C[C@H](O[C@H]4CC[C@@]5(C)[C@H](CC[C@@H]6[C@@H]5C[C@@H](O)[C@]5(C)[C@@H](C7=CC(=O)OC7)CC[C@]65O)C4)O[C@@H]3C)O[C@@H]2C)C[C@H](O)[C@@H]1O [Digoxin],34 (inactive)
13,CN(C)CCC=C1c2ccccc2COc2ccccc21 [Doxepin],-6.24 (inactive)
14,C[C@H](N[C@@H](CCc1ccccc1)C(=O)O)C(=O)N1CCC[C@H]1C(=O)O [Enalaprilat],-2.57 (inactive)
15,COc1ccc(/C=C/C(=O)Nc2ccccc2C(=O)O)cc1OC [Tranilast],-12.7 (inactive)
16,CNC(=N)NCCC[C@H](N)C(=O)O,-37.1 (inactive)
17,NS(=O)(=O)c1cc2c(cc1C(F)(F)F)NC(Cc1ccccc1)NS2(=O)=O (centres undefined) [Bendroflumethiazide],-24.6 (inactive)
18,COCCOC(=O)C1=C(C)NC(C)=C(C(=O)OC(C)C)C1c1cccc([N+](=O)[O-])c1 (centres undefined) [Nimodipine],-18.6 (inactive)
19,CC(=O)OCC(=O)[C@@]1(O)CC[C@H]2[C@@H]3CCC4=CC(=O)CC[C@]4(C)[C@H]3C(=O)C[C@@]21C [Cortisone acetate],-45.2 (inactive)
